From PubChem BioAssay
Compounds with a hit are over-represented: about 2.5% of the library has one in this group of screens.
PTAP-TSG101 blk = qHTS Validation Assay for Inhibitors of HIV-1 Budding by Blocking the Interaction of PTAP/TSG101: Sytravon Library Screen; Tumor susceptibility gene 101 protein (Homo sapiens), Q99816; Fluorescence polarization, FITC-PTAP peptide/Tsg101, 20 min; Potency, µM (series often up to 115 µM), hits mostly inhibitors; 44,000 tested, under 10 active; further: potency means the concentration at half of the fitted maximal effect; 0% is about no effect
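The Tsg101 binding domain, at 10 uM final, is mixed with compound and a FITC peptide bearing the PTAP motif (50 nM final). After 20 min at r.t., polarization is measured; actives defined by CRC class, efficacy cut-off 60% inhibition.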
NTMT1 inh = Primary qHTS for Inhibitors of N-terminal methyltransferase 1 (NTMT1): MTaseGlo Assay. N-terminal Xaa-Pro-Lys N-methyltransferase 1 (Homo sapiens), Q9BV86. NTMT1 MTase-Glo SAH luminescence, purified enzyme. Potency, µM (series often up to 114 µM), for the others: at the highest dose activity change, negative = inhibition, actives largely listed as inhibitors. 59,000 tested, 2.5% active. AID 1645870, 2021;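 further: potency means the concentration at half of the fitted maximal effect; plate controls were DMSO vehicle for no effect and no enzyme for full effect; nearly all actives have a fitted effect of over 65% in size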
Target sequence (Q9BV86 whole entry, looked up): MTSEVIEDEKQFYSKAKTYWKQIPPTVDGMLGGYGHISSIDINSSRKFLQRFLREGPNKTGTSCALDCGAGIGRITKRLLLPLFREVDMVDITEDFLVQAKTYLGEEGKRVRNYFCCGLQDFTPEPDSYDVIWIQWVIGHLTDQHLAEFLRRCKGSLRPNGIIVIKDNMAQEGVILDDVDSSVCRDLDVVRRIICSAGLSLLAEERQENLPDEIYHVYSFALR
OvCa metastasis = Primary qHTS assay for Inhibitors of ovarian cancer metastasis using an organotypic tumor microenvironment (TME) model | SKOV3ip1-GFP adhesion/invasion on 3D omental model, fluorescence | Potency, µM (series often up to 45.8 µM), inactives show at the highest dose activity change, negative = inhibition, most hits filed as inhibitors | 46,000 tested, 0.1% active | AID 1963576, 2024;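 further: potency means the concentration at half of the fitted maximal effect; plate controls were DMSO wells for no effect and tomatine positive control wells for full effect; nearly all actives have a fitted effect of over 65% in size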
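Primary human omental fibroblast/mesothelial 3D culture pre-formed 48 h. SKOV3ip1-GFP cells added with compounds (0.36-46 umol/L), incubated 2 h RT/16 h 37 C, fixed; GFP cells quantified at 488/509 nm.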
HTT prom inh = Primary qHTS for Identification of Small Molecule Inhibitors of Huntingtin Promoter Activity. HEK293 HTT promoter firefly luciferase reporter, 24 h. Potency, µM (series often up to 57.5 µM), for inactives: at the top dose activity change, negative = inhibition, actives largely listed as inhibitors. 48,000 tested, 0.93% active. AID 1508623, 2021; further: potency means the concentration at half of the fitted maximal effect; nearly all actives have a fitted effect of over 50% in size
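HEK293 Fluc reporter, 2,500 cells/well, 24 h pre-culture; cpds up to 57.5 uM final, 24 h 37 degrees C; Dual-Glo, 10 min RT; normalized vehicle = 0%, zero RLU = -100%.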
HTT-AS promoter = Primary qHTS for Identification of Small Molecule Activators of Huntingtin-Antisense Promoter Activity; HEK293 HTT-AS promoter firefly luciferase reporter, 24 h; response scale: percent change from vehicle, -100% = no light; Potency, µM (series often up to 57.5 µM), for the others: at the top dose activity change, positive = activation, most hits filed as activators; 48,000 tested, 0.24% active; AID 1508624, 2021; further: potency means the concentration at half of the fitted maximal effect; nearly all actives have a fitted effect of over 55% in size
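HEK293 Fluc reporter, 2,500 cells/well, 24 h pre-culture; cpds up to 57.5 uM final, 24 h 37 degrees C; Dual-Glo, 10 min RT; normalized vehicle = 0%, zero RLU = -100%.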
GALK inhibitor = qHTS Assay for Inhibitors of Human Galactokinase (GALK): NCGC Sytravon Library Screen | P51570 | recombinant GALK, Kinase-Glo ATP luminescence, 1 h | Potency, µM (titrated, usually from 57.5 µM), for the others: top-dose activity, negative = inhibition, most hits filed as inhibitors | 44,000 tested, under 10 active;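 further: plate controls were full GALK reaction for no effect and reaction lacking GALK for full effect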
Target sequence (P51570 whole entry, looked up): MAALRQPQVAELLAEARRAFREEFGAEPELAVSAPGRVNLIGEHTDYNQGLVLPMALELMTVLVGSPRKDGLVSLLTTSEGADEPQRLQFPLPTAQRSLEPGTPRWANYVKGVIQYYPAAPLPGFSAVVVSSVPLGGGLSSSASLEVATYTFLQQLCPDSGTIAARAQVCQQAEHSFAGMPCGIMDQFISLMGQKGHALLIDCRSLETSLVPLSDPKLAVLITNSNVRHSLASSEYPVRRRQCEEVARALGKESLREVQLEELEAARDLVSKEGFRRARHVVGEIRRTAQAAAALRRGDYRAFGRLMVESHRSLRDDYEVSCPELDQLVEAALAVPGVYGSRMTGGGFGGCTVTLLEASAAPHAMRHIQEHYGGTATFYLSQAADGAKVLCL
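Reactions with and without enzyme served as controls. GALK at 5 nM phosphorylates 100 uM galactose using 35 uM ATP (HEPES pH 8.0, Mg2+) for 1 h at RT, with luminescence read 10 min after adding Kinase-Glo Plus.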
Numbers without * were called inactive; i = inactive; ? = inconclusive; . = not tested or not shown; ! = not active in a repeat; [ ] = dose if it differs, or a comment. The call rests on the fitted dose curve; in most records, active means well fitted curve in the direction sought with a large enough effect; inconclusive means small, poorly fitted or top-dose-only effect, or another doubt; inactive means no such curve, though single readings can be large; an effect the other way counts as inactive or inconclusive.

SMILES	PTAP-TSG101 blk	NTMT1 inh	OvCa metastasis	HTT prom inh	HTT-AS promoter	GALK inhibitor
CN(C)CCOc1ccc(/C(=C(/CCCl)c2ccccc2)c2ccccc2)cc1	.	-0.6%	.	.	.	.
COC(O)(CC(C)C)C1Oc2cc(C)[nH]c(=O)c2O1 (configuration not stated)	.	4.3%[57.5 µM]	.	.	.	.
O=C(CNS(=O)(=O)c1cccs1)N1CCN(c2cccc(C(F)(F)F)c2)CC1	i	-4.4%	i	?	-27.0%	5.5%
CNC[C@H](O)c1ccc(O)c(O)c1	.	55.5µM*!	5.3%[92.2 µM]	-11.7%[116 µM]	-20.3%[116 µM]	.
COc1ccc(C2Nc3ccccc3C(=O)N2Cc2cccs2)cc1COc1c(C)cc(NC(C)=O)cc1C (configuration not stated)	.	9.3%[57.5 µM]	.	.	.	.
CC(C)C1=CC2=CCC3[C@](C)(CCC[C@@]3(C)C(=O)O)C2CC1O (some centres not stated)	.	7.9%[29.8 µM]	.	.	.	.
CCOCCCNC(=O)c1c[nH]c2ccc(S(=O)(=O)Nc3cccc(Cl)c3C)cc2c1=O	i	89.1µM*	2.1%	-22.5%	-27.1%	0.0%
CCC(c1ccc(O)cc1)C(CC)c1ccc(O)cc1 (configuration not stated)	.	?	-20.7%	?	-33.3%	.
COc1ccc(CCNC(=O)C(=O)NCC(c2cccnc2)N2CCN(c3ccccc3)CC2)cc1 (configuration not stated)	i	-0.6%	3.0%	12.6µM*	-63.7%	-0.6%
COc1cc(CN(C(=O)c2ccc(OC(C)C)cc2)c2ccccn2)cc(OC)c1OC	i	15.9%	-5.5%	15.8µM*	-54.1%	-4.8%
Cc1cccc(-n2ncc3c(NCCOCCO)ncnc32)c1	i	?	-3.9%	38.6%	3.98µM*	1.7%
CN1CCC(c2c(O)cc(O)c3c(=O)cc(-c4ccccc4Cl)oc23)C1CO (configuration not stated)	.	50.1µM*	.	.	.	.
CC(C)NCCCn1c(Sc2cc(Cl)cc(Cl)c2)nc2c(N)ncnc21	.	-17.6%	.	.	.	.
COc1c(C(CC(C)C)OC(C)=O)ccc(Oc2c(O)cc(C)cc2/C=C/C(C)=O)c1C(=O)O (configuration not stated)	.	-0.4%[29.8 µM]	.	.	.	.
Cc1ccc(OCC(O)Cn2c(=N)n(CCN3CCCCC3)c3ccccc32)cc1 (configuration not stated)	i	?	8.91µM*	-20.9%	-22.8%	1.5%
COc1cc(-n2cnc3cc(-c4ccc(Cl)cc4)sc3c2=O)ccc1OCCN1CCCC1	.	-7.3%[57.5 µM]	.	.	.	.
Cc1cnc(-c2ccccc2C2COC2)nc1NCc1ccc(-n2ccnn2)cc1	.	10.0%[57.5 µM]	.	.	.	.
COc1cccc(N2C(=O)c3ccccc3C2=O)n1	.	-12.1%	.	.	.	.
Cc1cc2c(s1)c1cnn(Cc3ccc(F)c(Cl)c3)c(=O)c1n2C	.	-1.9%[57.5 µM]	.	.	.	.
O=C(Nc1ccc(Br)cc1)c1ccc(Br)c(S(=O)(=O)N2CCCCC2)c1	i	0.5%	-3.7%	12.6µM*	-26.3%	?
CCCCCCCCCCCCCCCC[N+](C)(C)CC	.	25.1µM*	.	?	-40.8%	.
COc1ccccc1N1CCN(C(=O)CN2C(=O)COc3ccc(S(=O)(=O)N4CCC(C)CC4)cc32)CC1	i	-14.1%	i	-2.8%	-18.7%	-1.2%
COc1cc(-c2cccc(O)c2)cc2c1OCO2	.	16.2%[57.5 µM]	.	.	.	.
COc1ccc(CNC(=O)C(=O)NCC(c2cccnc2)N2CCN(c3ccccc3)CC2)cc1 (configuration not stated)	i	-3.8%	2.8%	12.6µM*	-36.2%	-11.6%
CCCC(=O)N(c1ccc2oc(C)c(C(C)=O)c2c1)S(=O)(=O)c1ccc(CC)cc1	i	-5.8%	i	5.01µM*	-54.4%	0.0%
SMILES	PTAP-TSG101 blk	NTMT1 inh	OvCa metastasis	HTT prom inh	HTT-AS promoter	GALK inhibitor
COc1ccc(NC(=O)c2cnn3c(C)cc(C)nc23)cc1Cl	.	2.5%[57.5 µM]	.	.	.	.
Cc1noc(C)c1S(=O)(=O)N1CCC(C(=O)N2CCN(c3cccc(C(F)(F)F)c3)CC2)CC1	i	-0.3%	i	?	-33.2%	-5.9%
Oc1ccc(C(O)CNCCCCCCNCC(O)c2ccc(O)c(O)c2)cc1O (configuration not stated)	.	35.5µM*	.	-5.6%	-11.6%	.
CC1CCC(C(=O)Nc2ccc([S+](=O)([O-])Nc3nccs3)cc2)CC1 (configuration not stated)	.	21.7%	.	.	.	.
CCN(CC)CCOc1ccccc1C(=O)CCc1ccccc1	.	23.7%[57.5 µM]	.	-7.4%	-14.4%	.
O=C(Nc1nc(-c2ccccc2)cs1)c1ccncc1NS(=O)(=O)c1cccc2cccnc12	.	50.1µM*	.	.	.	.
CN1CC[C@@H](c2c(O)cc(O)c3c(=O)cc(-c4ccccc4Cl)oc23)[C@@H](O)C1	.	24.1µM*!	16.9%	?	?	.
C=C(C)[C@@H]1CC[C@]2(C(=O)O)CC[C@]3(C)C(CCC4[C@]5(C)C(CC[C@]43C)C(C)(C)[C@@H](O)[C@@H]5C(=O)O)C12 (some centres not stated)	.	-14.2%[29.8 µM]	.	.	.	.
